# This excerpt belongs to a sample that is enriched for hits.
# Tb PFK block – blocks T. brucei phosphofructokinase. O15648. hit rate 0.17% among 330,000. Potency, µM (series often up to 57.5 µM), inactives show top-dose activity, negative = inhibition, hits mostly inhibitors. T. brucei PFK, ADP-Glo luminescence. AID 485367;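 note: potency is the fitted concentration of half-maximal effect; 0% = uninhibited 1x PFK enzyme wells and -100% = no-enzyme wells; nearly all actives have a fitted effect of over 60% in size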
#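 ADP-Glo luminescence quantified ADP after 45 min at room temperature, with 1.25 nM T. brucei PFK, 0.1 mM ATP and 0.5 mM fructose-6-phosphate in pH 8.0 TEA buffer. qHTS titrations up to 57 µM; curves classified by quality.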
# PI5P4K alpha inh – inhibitors of human PI5P4K alpha; PI5P4Kalpha enzyme, ADP-Glo luminescence, 60 min; hits give low values; P48426; AID 652105; hit rate 1.2% among 330,000; max response, %; active = max response of -50% or lower; inconclusive = between -30% and -50%; inactive = -30% or higher; note: value at the top dose of about 77 µM
#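 Compounds were pin-transferred onto PI5P4Kalpha and substrate in HEPES pH 7.4 buffer with EGTA, CHAPS and 5% DMSO. ATP (5 microM final) started the reaction, which ran 60 minutes at room temperature before ADP-Glo detection.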
# PGK inhibitor – blocks T. brucei phosphoglycerate kinase; P07378; PGK/GAPDH coupled, Kinase-Glo luminescence, 60 min; Potency, µM (titrated, usually from 57.5 µM), for inactives: at the top dose activity change, negative = inhibition, most hits filed as inhibitors; hit rate 0.043% among 380,000; AID 602233; note: potency is the fitted concentration of half-maximal effect; nearly all actives have a fitted effect of over 60% in size
#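 Recombinant glycosomal PGK reaction used 1,3-bisphosphoglycerate generated in-well by GAPDH (100nM final) in 100mM TEA pH 7.6, 5mM MgCl2, 0.01% Tween-20. After 60 minutes at room temperature, ATP was read by Kinase-Glo Plus luminescence end-point.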
# PI4K2A block – PI4K2A (human) kinase inhibition. purified PI4K2A, ADP-Glo luminescence, 1 h; hits give low values. activity change, negative = inhibition, % at 76.9 µM. hit rate 0.13% among 420,000. AID 1346378; in the data active = activity change below about -50%; inconclusive = mostly about -30% to -49%;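 note: -100% = wells without enzyme as full effect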
# Target sequence (Q9BTU6 whole entry, looked up): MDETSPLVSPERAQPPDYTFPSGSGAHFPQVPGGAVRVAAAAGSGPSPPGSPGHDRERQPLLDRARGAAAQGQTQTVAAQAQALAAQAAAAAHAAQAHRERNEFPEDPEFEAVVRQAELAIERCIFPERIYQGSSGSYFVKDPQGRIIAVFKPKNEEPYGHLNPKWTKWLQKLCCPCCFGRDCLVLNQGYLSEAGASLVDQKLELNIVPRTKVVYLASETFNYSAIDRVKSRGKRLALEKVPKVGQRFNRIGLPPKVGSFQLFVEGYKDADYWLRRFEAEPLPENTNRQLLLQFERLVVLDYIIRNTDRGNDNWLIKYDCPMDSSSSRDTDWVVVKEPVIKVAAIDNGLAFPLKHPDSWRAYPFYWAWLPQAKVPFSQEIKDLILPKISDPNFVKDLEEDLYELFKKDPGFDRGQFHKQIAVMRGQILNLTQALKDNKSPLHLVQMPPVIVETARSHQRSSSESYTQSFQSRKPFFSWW
#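 ADP-Glo luminescence measured ADP generated by PI4K2A enzyme (4 ug/mL before mixing) with 1.2 mM PI substrate (pre-mix) and 300 microM ATP (pre-mix). Tris pH7.5 buffer with MgCl2, Triton X-100; 1 h reaction at ambient temperature.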
# Pin1 inhibitor – human Pin1 inhibition; Q13526; Pin1 FP peptide displacement, HiFluor488, 10 min; Potency, µM (top dose mostly 115 µM), without a hit: at the top dose activity, negative = inhibition, usual class: inhibitors; hit rate 0.009% among 390,000; AID 504891; active = well fitted inhibition curve with a large enough effect in the polarisation, with a control signal flat, not every such curve was filed as active; inconclusive = small, poorly fitted or top-dose-only effect, or effect the other way, or a change in a side signal; inactive = no such curve, though single readings can be large or run the other way; the % refers to the polarisation; note: potency is the fitted concentration of half-maximal effect
# * hit, by the source's call; i = inactive; ? = inconclusive; . = no result shown. Unless noted, calls come from the whole dose curve; as a rule, active = well fitted curve in the direction sought with a large enough effect; inconclusive = small, poorly fitted or top-dose-only effect, or another doubt; inactive = no such curve, though single readings can be large; an effect the other way counts as inactive or inconclusive. Unless noted, % is set by controls: 0 for no effect and ±100 for the full control effect.
SMILES,Tb PFK block,PI5P4K alpha inh,PGK inhibitor,PI4K2A block,Pin1 inhibitor
Cc1cc(O)c(C(=O)/C=C/c2cccc([N+](=O)[O-])c2)c(=O)o1,-3.2%,-85.9*,-10.5%,-3.1,?
Nn1c(-c2ccccc2)nc2cc(Cl)ccc2c1=O,2.0%,2.4,i,5.9,3.8%
Cc1ccc(-n2nnc(-c3cccnc3)n2)cc1,.,-3.1,-7.2%,-0.6,-0.5%
O=C(COc1ccc(Cl)cc1Cl)Nc1cccc(-c2ccc(N3CCOCC3)nn2)c1,4.8%,-7.0,-3.9%,0.4,0.2%
CCOC(=O)CC(NC(=O)c1cccs1)c1ccc(C)cc1 (stereo unspecified),-0.3%,-7.0,-0.2%,-3.1,0.5%
COC(=O)c1nn(-c2ccc3c(c2)CCN3C(C)=O)cc1O,?,.,?,-85.2*,0.3%
CC(=O)N1CCN(S(=O)(=O)c2cccc(C(=O)OCC(=O)NC(=O)c3cccn3C)c2)CC1,2.7%,-7.8,-1.5%,2.3,-5.4%
Cc1cc(C)c(S(=O)(=O)Nc2cc(SCC(=O)O)c(O)c3ccccc23)cc1C,-13.2%,-59.5*,-9.2%,?,?
O=C(Nc1cccc(S(=O)(=O)N2CCCCC2)c1)c1ccccc1NS(=O)(=O)c1ccc(F)cc1,-15.0%,1.0,i,-3.5,10.4%
CCCc1cc(=O)oc2cc(C)cc(OCC(=O)NC(Cc3c[nH]c4ccc(O)cc34)C(=O)O)c12 (stereo unspecified),0.1%,1.1,-4.0%,-17.8,-6.2%
CCC(C)C(N)C1=NC(C(=O)N[C@@H](CC(C)C)C(=O)N[C@H](CCC(=O)[O-])C(=O)N[C@H](C(=O)N[C@H]2CCCCNC(=O)[C@H](CC(N)=O)NC(=O)[C@@H](CC(=O)[O-])NC(=O)[C@H](Cc3cnc[nH]3)NC(=O)[C@@H](Cc3ccccc3)NC(=O)[C@H]([C@@H](C)CC)NC(=O)[C@@H](CCCN)NC2=O)[C@@H](C)CC)CS1.[Zn+2] (stereo partly specified),.,-3.7,28.2µM*,-3.5,20µM*
NS(=O)(=O)c1ccc(CCNS(=O)(=O)c2ccc3c(c2)NC(=O)CO3)cc1,3.3%,2.4,1.5%,8.5,-9.6%
O=c1c2ccccc2sn1-c1ccc(Cl)cc1Cl,.,-105.4*,i,-8.9,.
S=c1[nH]nc(Nc2ccccc2Cl)s1,?,-77.7*,-4.8%,-1.9,-10.1%
Cc1cccc(-c2nnc(SCCC(=O)N3CCOCC3)o2)c1,-0.6%,-0.2,-4.3%,-2.5,-2.3%
CC(=NNC(=S)N1CCC1)c1ccccn1,.,2.3,-2.9%,-60.2*,-0.9%
Cc1cc(Br)ccc1-n1[nH]c(C)c(C=Nc2cccc3nsnc23)c1=O,-5.9%,-26.6,-9.8%,-54.3*,?
CS(=O)(=O)c1ccc2nc(NC(=O)c3ccccc3)sc2c1,1.2%,-12.5,-14.1%,-20.7,1.2%
Oc1cccc(Nc2nc(O)c(/C=C3\C=Nc4ccccc43)s2)c1,2.1%,-101.6*,-8.0%,0.7,?
C=CCn1c(SCC(=O)c2ccc(O)c(O)c2)nnc1-c1cccc(C)c1,0.0%,-1.3,?,-0.6,-14.0%
O=[N+]([O-])c1ccc(CNc2cccc(Cl)c2)s1,7.57µM*,1.9,6.6%,-28.9,-0.4%
O=C(O)c1ccc(N2C(=O)CC(N3CCN(c4ccc(Cl)cc4)CC3)C2=O)cc1 (stereo unspecified),7.8%,-0.9,i,-3.1,-0.6%
CCOc1ccc2oc(C(=O)OCC(=O)N3CCCC(C)C3)c(C)c2c1 (stereo unspecified),-11.2%,-0.1,-4.2%,-5.1,-2.0%
CC(=O)Oc1cccc2c1C(=O)c1c(OC(C)=O)cc(C(=O)O)cc1C2=O,5.1%,-76.3*,0.1%,-5.7,?
COc1ccc(S(=O)(=O)Nc2cc(SCC(=O)O)c(O)c3ccccc23)cc1,?,-51.2*,-11.4%,?,?
SMILES,Tb PFK block,PI5P4K alpha inh,PGK inhibitor,PI4K2A block,Pin1 inhibitor
COc1ccc(C(=O)OCC(=O)Nc2sccc2C(N)=O)cc1OC,-0.8%,-7.2,-8.0%,5.5,?
O=C1N=c2ccccc2=C1c1sc(=O)[nH]c1O,0.7%,-87.4*,2.3%,-1.6,?
O=C(c1ccccc1)c1ccc(O)c(O)c1O,.,-90.9*,?,-2.1,-21.1%
NC(=S)NNC(=O)Nc1ccc(Cl)c(Cl)c1,16.9µM*,-8.5,-6.7%,2.2,1.6%
CCOC(=O)c1c(NC(=O)c2nc(SCC)ncc2Cl)sc(C(C)=O)c1C,.,.,5.0%,-0.3,-6.0%
CC1=C(C(=O)OCC(Br)(Br)Br)C(c2cccc([N+](=O)[O-])c2)NC(=O)N1CCCC(=O)O (stereo unspecified),.,-64.1*,-8.2%,5.3,-12.8%
CCOC(=O)N1CCN(C(=O)C2CCN(C(=O)c3ccccc3C)CC2)CC1,.,-78.6*,-12.9%,-3.1,-3.4%
O=C(OCC12CC3CC(CC(C3)C1)C2)c1ccc(NCc2cc(O)ccc2O)cc1,.,?,6.1%,0.5,0.8%
COCCN1C(=O)c2oc3ccccc3c(=O)c2C1c1ccc(OC)c(OC)c1 (stereo unspecified),0.6%,?,28.2µM*,3.6,-14.8%
